From the supplement of paper PMC13380429

System: Vero E6 infected with SARS-CoV-2
Assay: inhibition of SARS-CoV-2 cytopathic effect; higher = more antiviral protection, active = above 15
Settings: 48 h

Measured: inhibition of SARS-CoV-2 cytopathic effect

C/C=C(/C)C(=O)O[C@H]1C(C)=C[C@]23C(=O)[C@@H](C=C(CO)[C@@H](O)[C@]12O)[C@H]1[C@@H](C[C@H]3C)C1(C)C [ingenol-mebutate]
inactive: 1 nM -1.66% | 8.33 nM -1.76% | 100 nM -8.12% | 833.33 nM -7.76% | 10000 nM -8.66%

CC(C)(C)c1ccc(CN2CCN(C(c3ccccc3)c3ccc(Cl)cc3)CC2)cc1 (stereo not given) [buclizine]
inactive: 1 nM -1.54% | 8.33 nM -0.87% | 100 nM 0.71% | 833.33 nM 0.45% | 10000 nM 2.38%

O=c1cc[nH]c(=S)[nH]1 [2-thiouracil]
inactive: 1 nM 3.22% | 8.33 nM 2.55% | 100 nM 2.51% | 833.33 nM 0.11% | 10000 nM -0.68%

NCCCC[C@H](NC(=O)[C@@H]1CCCN1C(=O)[C@@H]1CSSC[C@H](NC(=O)CNC(=O)CNC(=O)CN)C(=O)N[C@@H](Cc2ccc(O)cc2)C(=O)N[C@@H](Cc2ccccc2)C(=O)N[C@@H](CCC(N)=O)C(=O)N[C@@H](CC(N)=O)C(=O)N1)C(=O)NCC(N)=O [terlipressin]
inactive: 1 nM 2.67% | 8.33 nM 0.07% | 100 nM 0.5% | 833.33 nM -0.07% | 10000 nM 0.72%

Cc1cc(C(=O)O)sc1C(N)C(=O)O (stereo not given)
inactive: 1 nM 0.31% | 8.33 nM -0.48% | 100 nM -1.39% | 833.33 nM 1.06% | 10000 nM -0.02%

CCC[C@H](NC(=O)/C(C#N)=C/c1cccc(Br)n1)c1ccccc1
inactive: 1 nM 1.89% | 8.33 nM 1.78% | 100 nM -0.09% | 833.33 nM 4.12% | 10000 nM -5.9%
